Data: PubChem BioAssay AID1986 (Sanford-Burnham Center for Chemical Genomics, 2009)
Screen size: about 290,000 compounds; about 890 (0.31%) were called active. Cut-off read from the data, not from the text of the source: active = inhibition mostly above about 52% (no sharp cut-off); inactive = mostly below about 76%. For the sample, actives were picked, then their nearest neighbours and some compounds at random.

Assay: inhibitors of HIV fusion peptide binding, primary screen, biochemical, uHTS, fluorescence dequenching (AID 1986)
Details: cell-free peptide binding, 30 min, stronger effect = higher value
[1] = measured here: repeat confirmation average inhibition, at 18.6 µM

SMILES | inhibition (at 20 µM) | inhibition [1]
Cc1cccc(Nc2nnc(SCC(=O)NCc3cccs3)s2)c1 | -0.3% (inactive) | 
O=C(Nc1nccs1)c1cc(S(=O)(=O)N2CCCCC2)ccc1Cl | -1.5% (inactive) | 
O=C1c2ccccc2C(=O)N1Cc1cc(Cl)c(O)c([N+](=O)[O-])c1 | -1.1% (inactive) | 
COc1ccc(/C=C2/N=C(c3cccs3)OC2=O)cc1OC(C)C | 106% (active) | 100%
COc1ccc(C2CC(c3c(-c4ccccc4)c4cc(Cl)ccc4[nH]c3=O)=NN2C(=O)CCC(=O)O)cc1 (stereo not given) | 15.1% (inactive) | 
N#C/C(=C\c1ccc(N2CCOCC2)o1)C(=O)NCCc1ccccc1 | 110% (active) | 
Oc1[nH]c2ccccc2c1N=Nc1ccc(F)cc1 | 150% (inactive) | 
OCC[n+]1ccc(/C=C/c2c[nH]c3ccccc23)cc1 | 53% (active) | 
NC(=S)Nc1cc2ccccc2c2ccccc12 | -2.7% (inactive) | 
O=C(NC1CC1)C1CCN(C2CCN(C(=O)c3c(F)cccc3Cl)CC2)CC1 | 3.8% (inactive) | 
CCN(CC)Cc1c(O)ccc2c(-c3ccccc3)cc(=O)oc12 | -2.2% (inactive) | 
CNC(=O)c1ccc(-c2cc(C(F)(F)F)nn2C)s1 | -1.4% (inactive) | 
COc1ccc2c(c1)c(C(=O)N/N=C/c1cccc(Br)c1)c(C)n2C | 0.5% (inactive) | 
Cc1cc(-c2ccccc2)n2ncnc2n1 | 0.4% (inactive) | 
COc1ccc(C)cc1S(=O)(=O)NC1CCCCCC1 | -1.6% (inactive) | 
CCCN1C(=O)/C(=C/c2ccco2)SC1=Nc1ccc(OC)cc1 | 13.2% (inactive) | 
Cc1ccc(/C=C2/NC(=O)N(Cc3ccccc3F)C2=O)s1 | 64% (active) | 72.6%
O=Cc1ccc2noc(-c3ccc(Cl)cc3)c2c1 | 28.2% (inactive) | 
C=CCOC(=O)CCC(=O)Nc1cc(OC)nc(OC)n1 | -0.6% (inactive) | 
COC(=O)c1cc2c(C)c(C)c3ccccn3c-2c1C(=O)OC | -1.6% (inactive) | 
O=C(O)CN1C(=O)/C(=C\c2cc([N+](=O)[O-])ccc2OCc2ccccc2Cl)SC1=S | 68.9% (active) | 
O=C(OC1CCCCC1)c1ccc2c(c1)C1C=CCC1C(C(=O)O)N2 (stereo not given) | 56.1% (active) | 
Cc1cc(C)n(-c2nc3ccccc3c(=O)n2OCC(=O)OCc2ccccc2)n1 | -0.4% (inactive) | 
O=C(O)Cn1c2c(c3ccccc31)CSc1ccc(Cl)cc1-2 | 54.6% (active) | 
Cc1cc(S(=O)(=O)N2CCCC2)c(C)s1 | -1.2% (inactive) | 

SMILES | inhibition (at 20 µM) | inhibition [1]
O=C(NN1C(=O)/C(=C/C=C/c2ccco2)SC1=S)c1ccccc1O | 65.1% (inactive) | 46.4%
Cc1ccc(N/C=C2\CCCCC2=O)nc1 | 0.7% (inactive) | 
COc1ccc(CCNC(=O)Cc2cc(OC)c(OC)cc2Br)cc1OC | 1.9% (inactive) | 
Cc1cccc(Nc2nc(C)cc(C)n2)c1 | 1.1% (inactive) | 
COc1ccc([N+](=O)[O-])cc1NC(=O)COC(C)=O | -1.8% (inactive) | 
O=C(NCc1ccco1)C12CN(Cc3ccccc3)CC1C(c1cccc([N+](=O)[O-])c1)=NO2 (stereo not given) | 0.7% (inactive) | 
COc1ccc(/C=N/Nc2nc3ccccc3s2)cc1O | -3.2% (inactive) | 
O=C1NC(=Nc2ccc(O)cc2)S/C1=C/c1ccco1 | 17.3% (inactive) | 
COc1ccc2nc3cc(Cl)ccc3c(C#N)c2c1 | 3.4% (inactive) | 
Cc1cc2c(ncn2Cc2ccccc2)c(NS(C)(=O)=O)c1C | -1% (inactive) | 
CS(=O)(=O)Nc1ccc(C(=O)Nc2ccc3c(c2)OCO3)cc1 | -0.8% (inactive) | 
COc1ccccc1CN1C(=S)SC(C)(C)C1NO (stereo not given) | -0.5% (inactive) | 
COc1ccc(/C=C(\C#N)c2nc3ccccc3[nH]2)cc1O | -0.7% (inactive) | 
N#Cc1cccc(NC(=O)CSc2ccc3c4c(cccc24)C(=O)c2ccccc2-3)c1 | 74.2% (active) | 
Cc1cc2ccccn2c1C(=O)c1ccc(NN)c([N+](=O)[O-])c1 | -4.5% (inactive) | 
Cn1c(=O)oc2cc(S(=O)(=O)N3CCCC(C(=O)N4CCc5ccccc5C4)C3)ccc21 (stereo not given) | 2.2% (inactive) | 
COc1cc(C=C(c2nc3ccccc3s2)c2nc3ccccc3s2)cc(OC)c1O | 26.6% (inactive) | 
COCCN(CCOC)Cc1c(O)ccc2c1O/C(=C\c1ccco1)C2=O | 50.4% (active) | 78.9%
Cc1cc(NC(=S)N(Cc2ccc(Cl)cc2)Cc2ccc(C(=O)O)cc2)ccc1Cl | 53.2% (inactive) | 34.6%
Cc1ccc(CNS(=O)(=O)c2ccc(F)c(F)c2)n1C | -1.8% (inactive) | 
COc1ccc(S(=O)(=O)/N=C2/NC(=O)/C(=C/c3ccco3)S2)cc1 | 70.3% (inactive) | 9.9%
C/C(C/C(C)=C1/SC(=S)NC1=O)=C1\SC(=S)NC1=O | 69.5% (active) | 
Cc1ccccc1NC(=O)CN1C(=O)S/C(=C\c2ccc(-c3cccc(C(=O)O)c3C)o2)C1=O | 32% (inactive) | 
CCN1C(=O)c2cccc3c(S(=O)(=O)Nc4ccncc4)ccc1c23 | 3.5% (inactive) | 
